# Compound activity from PubChem.
# BCLXL inh: inhibitors of human Bcl-xL, primary screen, biochemical, fluorescence polarization, HTS | 320,000 compounds, 0.7% hits | Bcl-2-like protein 1 (Homo sapiens), Q07817 | GST-Bcl-xL / FITC-Bim BH3 peptide fluorescence polarization | inhibition, % at 10.9 µM | AID 2129, 2009;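 active means inhibition above the mean of all tested compounds plus 3 SD, cutoff set per campaign, cut at about 30% in these data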;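 further: 0% = DMSO wells and 100% = unlabeled Bim-BH3 peptide competitor; inhibitors lower millipolarization by displacing the labeled peptide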
# eLon inh: inhibitors of E. coli Lon protease, primary screen, biochemical, fluorescence polarization; P0A9M0; purified E. coli Lon protease; inhibition, % at 7.94 µM; 360,000 compounds, 0.42% hits; AID 602123, 2011; in the data active means inhibition above about 13%, passing the limit was not always enough;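 further: 0% = enzyme with probe and DMSO and 100% = no enzyme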
# Target sequence (P0A9M0 whole entry, looked up): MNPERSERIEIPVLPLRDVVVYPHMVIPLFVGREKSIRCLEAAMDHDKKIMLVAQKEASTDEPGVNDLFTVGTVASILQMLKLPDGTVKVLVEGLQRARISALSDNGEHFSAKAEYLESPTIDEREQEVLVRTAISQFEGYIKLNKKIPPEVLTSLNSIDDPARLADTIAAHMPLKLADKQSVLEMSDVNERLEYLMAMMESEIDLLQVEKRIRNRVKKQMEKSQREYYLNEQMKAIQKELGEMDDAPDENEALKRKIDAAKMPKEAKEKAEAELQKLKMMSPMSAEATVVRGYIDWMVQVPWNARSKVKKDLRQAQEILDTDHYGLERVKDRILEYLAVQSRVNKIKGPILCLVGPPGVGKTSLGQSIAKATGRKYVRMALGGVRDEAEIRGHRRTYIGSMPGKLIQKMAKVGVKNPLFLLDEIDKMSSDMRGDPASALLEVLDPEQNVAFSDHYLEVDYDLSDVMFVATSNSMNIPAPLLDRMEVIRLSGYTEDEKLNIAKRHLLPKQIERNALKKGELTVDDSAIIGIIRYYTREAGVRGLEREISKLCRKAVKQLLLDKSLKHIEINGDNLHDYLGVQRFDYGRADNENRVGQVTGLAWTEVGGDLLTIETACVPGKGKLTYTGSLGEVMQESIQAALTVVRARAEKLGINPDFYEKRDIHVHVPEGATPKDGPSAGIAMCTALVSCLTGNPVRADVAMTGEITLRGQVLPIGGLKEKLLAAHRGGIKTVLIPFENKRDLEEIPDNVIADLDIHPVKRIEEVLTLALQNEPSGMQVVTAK
# MCL1 BIM primary: inhibitors of MCL1 binding to BIM-BH3, primary screen, biochemical, fluorescence polarization | Induced myeloid leukemia cell differentiation protein Mcl-1 (Homo sapiens), Q07820 | AID 2057, 2009 | GST-MCL1 / FITC-Bim-BH3 fluorescence polarization | inhibition, % at 10.9 µM | 320,000 compounds, 0.68% hits;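 active means inhibition above the mean inhibition of all tested compounds plus 3 SD, set per campaign, cut at about 40% in these data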;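 further: 0% = DMSO wells and 100% = unlabeled Bim-BH3 peptide control; higher means more loss of mP so more displacement of Bim peptide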
# GLD-1 RNA inh: GLD-1/TGE RNA complex disruptors, primary screen, biochemical, fluorescence polarization; Female germline-specific tumor suppressor gld-1 (Caenorhabditis elegans), Q17339; purified GLD-1 + fluorescein TGE RNA; inhibition, % at 5.96 µM; 320,000 compounds, 0.44% hits;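 active means percent inhibition above a per-plate cutoff, the plate mean of test compounds plus 3 SD, cut at about 30% in these data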;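 further: 0% = DMSO wells with GLD-1 and probe and 100% = wells lacking GLD-1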
# MEX-5 binding: MEX-5 zinc finger RNA-binding disruptors – biochemical, C. elegans, fluorescence polarization, MLPCN library, primary screen. MEX-5/FITC-TCR2 RNA binding; hits give low values. AID 1832, 2009. activity score (negative = inhibition of binding), % at 10 µM. Zinc finger protein mex-5 (Caenorhabditis elegans), Q9XUB2. 300,000 compounds, 0.38% hits;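 active means inhibition past about -25% in most replicates, and total fluorescence under double the plate's negative control median, limit read from the data; inconclusive means replicates evenly split on the limit, or fluorescence at least double controls; inactive means too little inhibition in most replicates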;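 further: 0% = DMSO and -100% = 5 µM competing unlabeled TCR2 RNA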
# EBV gp42 block: Epstein-Barr virus gp42 inhibitors, primary screen, biochemical, uHTS, fluorescence polarization | Fluorescence polarization binding assay, mP read-out | inhibition, % (tested at 21.74 µM) | 220,000 compounds, 0.42% hits; in the data active means inhibition above about 50%
# BCLXL inh confirm: Bcl-xL inhibitors blocking Bim BH3 binding, confirmation, counter-screen for MCL1 inhibitor project, biochemical, fluorescence polarization; shares compounds with MCL1 BIM primary; GST-Bcl-xL / FITC-Bim BH3 peptide FP binding; inhibition, % at 10.9 µM; 1,700 compounds, 54% hits; AID 2166, 2009;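 active means inhibition above a cutoff equal to the mean inhibition of all tested compounds plus 3 SD, cut at about 30% in these data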;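 further: 0% = DMSO wells and 100% = unlabeled Bim BH3 control peptide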
# MCL1 BIM confirm: inhibitors of MCL1 binding to BIM-BH3, confirmation, biochemical, fluorescence polarization, triplicate; shares compounds with MCL1 BIM primary; GST-MCL1 / FITC-Bim-BH3 fluorescence polarization; inhibition, % at 10.9 µM; 1,700 compounds, 61% hits; AID 2168, 2009;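 active means inhibition above the average of all tested compounds plus 3 SD, cut at about 40% in these data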;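 further: 0% = DMSO wells and 100% = unlabeled Bim-BH3 control peptide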
# An asterisk follows results filed as active; u = inconclusive; x = not tested or not shown; + = active, no number. Compounds with a hit are over-represented: about 1.5% of the library has one in this group of screens.
SMILES,BCLXL inh,eLon inh,MCL1 BIM primary,GLD-1 RNA inh,MEX-5 binding,EBV gp42 block,BCLXL inh confirm,MCL1 BIM confirm
CC1(C)CC(=O)C=C(C#CC2(O)CCCCC2)C1,x,2,x,x,x,x,x,x
CCc1ccc(S(=O)(=O)Nc2ccc(O)c3ccccc23)cc1,6,33,11,2,-3,x,x,x
Cc1cc(OCC(=O)NCCN2CCOCC2)c2c(C)c(C)c(=O)oc2c1,5,5,-1,-8,0,x,x,x
COc1ccc(CC(=O)OCC(=O)N2CCCc3ccccc32)cc1OC,0,-8,4,-2,0,x,x,x
COc1ccc(-c2nn(-c3ccccc3)cc2/C=C2/SC(=S)N(CCC(=O)O)C2=O)cc1,6,-4,2,-13,2,x,x,x
O=C(CNc1cccc2ccccc12)N/N=C/c1ccc(C(=O)O)cc1,7,-2,68*,6,-4,-3,13,52*
COc1cccc(CN2C(=O)c3cccc(N)c3C2=O)c1,50*,18,58*,44*,-21,59*,33*,53*
Cc1noc(/C=C/N(C)C)c1S(=O)(=O)N1CCCC(C(=O)N2CCCCC2)C1 (configuration not stated),72*,-5,66*,32*,-1,-19,17,8
O=C(O)CCC(=O)N1N=C(c2ccco2)CC1c1ccco1 (configuration not stated),4,4,11,-6,1,x,x,x
COc1ccc(C(=O)C[n+]2cc(Br)cc3ccccc32)cc1[N+](=O)[O-],54*,-62,75*,-86,-1,x,22,24
Cc1ccc(S(=O)(=O)c2nc(C)oc2NCc2ccccc2)cc1,10,x,40*,11,1,-13,10,57*
CC(C(=O)Nc1ccc(O)cc1C(=O)O)N1C(=O)/C(=C\c2cccs2)SC1=S (configuration not stated),28,0,58*,-6,-9,x,27,39
CN(N=O)c1ccc(CC2CCc3ccccc32)cc1 (configuration not stated),x,-3,x,x,x,x,x,x
CCC(C)(C)NC(=O)C(c1cccc(OC)c1OC)N(CCC(C)C)C(=O)CCC(=O)Nc1cc(C)on1 (configuration not stated),0,1,-2,-3,0,-5,x,x
COc1ccc(/C=N/NC(=O)COc2ccc3ccccc3c2)c(C(=O)O)c1OC,0,3,-2,7,0,2,x,x
Cc1nnc(NC(=O)CSc2ncc(-c3ccccc3)[nH]2)s1,2,-3,0,4,-7,3,x,x
O=C(O)c1cccc2c1C(=O)c1ccc(N3CCCC3)cc1S2(=O)=O,112*,48*,131*,80*,x,x,104*,122*
Oc1cccc(C=NCc2ccccc2)c1O,30,21,64*,13,0,2,32*,65*
O=[N+]([O-])c1cccc(C(=NCc2ccccc2)NO)c1,x,-13,x,x,0,x,x,x
Cn1c(CC(=O)Nc2ccc(F)cc2)nnc1SCC(=O)Nc1nncs1,1,-5,-1,-5,1,x,x,x
CCN(CC(=O)NCc1cccs1)C(=O)/C=C/c1cc(OC)c(OC)c(OC)c1,x,6,x,x,x,x,x,x
COC1=CC(=O)C(O)=C(CCCCCCC/C=C/CCCCCCCC2=C(O)C(=O)C=C(OC)C2=O)C1=O,45*,1,107*,4,1,x,32*,81*
c1coc(-c2nc3ccccc3nc2-c2ccco2)c1,34*,7,60*,10,u,0,34*,42*
CC(=O)NN1C(=O)/C(=C/c2ccc(Br)o2)SC1=S,19,2,45*,-3,-21,-13,-7,-25
O=C1C2CC=C(Cl)CC2C(=O)N1CCCCCCN1C(=O)C2CC=C(Cl)CC2C1=O (configuration not stated),30,32,40*,15,-28*,63*,33*,55*
SMILES,BCLXL inh,eLon inh,MCL1 BIM primary,GLD-1 RNA inh,MEX-5 binding,EBV gp42 block,BCLXL inh confirm,MCL1 BIM confirm
O=C(Cc1cccc(NC(=O)C2CCCN(C(=O)c3ccccc3)C2)c1)Nc1ccc(C(=O)N2CCOCC2)cc1 (configuration not stated),x,-6,x,x,x,x,x,x
O=C(O)/C(=C\c1ccc(Cl)c([N+](=O)[O-])c1)c1ccc(S(=O)(=O)N2CCCC2)s1,11,-6,43*,-1,x,x,19,49*
O=C(O)c1ccc2nc(-c3ccccc3)c(-c3ccccc3)nc2c1,5,-10,8,2,0,-3,x,x
O=C(O)C(S)C(S)C(=O)O (configuration not stated),28,-7,84*,9,-21,x,38*,86*
O=C(NCCO)c1ccc2nc(-c3ccco3)c(-c3ccco3)nc2c1,43*,18,56*,21,-39*,-4,60*,77*
CCCCC1=CC2=CC(=O)C(C)(OC(=O)c3ccco3)C(=O)C2=CO1 (configuration not stated),43*,x,49*,62*,-36*,x,33*,62*
Nc1c(C(=O)NC2CC2)sc2nc3c(c(-c4ccco4)c12)CC/C3=C/c1ccco1,73*,25,115*,85*,x,104*,64*,96*
Cc1snc(SCc2ccc(Cl)cc2)c1C#N,3,0,0,4,3,x,x,x
COc1ccccc1CC(NC(C)=O)C(=O)NC1CCN(C(=O)c2ccc(C)cc2)CC1 (configuration not stated),2,-5,-5,3,0,x,x,x
O=C(CN1CCN(S(=O)(=O)c2ccc(F)cc2)CC1)Nc1ccc(F)cc1F,4,-4,174*,2,1,x,3,1
O=C(Cc1cccc(NC(=O)C2CCCN(C(=O)C3CCCC3)C2)c1)Nc1ccc(C(=O)N2CCOCC2)cc1 (configuration not stated),x,-7,x,x,x,x,x,x
